Screens deposited in PubChem BioAssay by Broad Institute.
EWS-Fli block – blocks EWS/Fli oncoprotein-driven transcription; A673 NR0B1-luciferase reporter, viability-normalised; inhibition, % at 12.6 µM; AID 651661; 350,000 tested, 0.67% active;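 active means mean inhibition of at least 50% after viability correction, with every replicate also passing that limit; inconclusive means mean reaches 50% but only one of two replicates passes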;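 further: firefly luciferase signal divided by Alamar Blue viability fluorescence both relative to DMSO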
LGR2 inh – blocks bursicon-induced cAMP signaling via Drosophila LGR2. HEK293 LGR2, CRE-luciferase, bursicon-stimulated, 4 h. inhibition, % at 9.99 µM. 380,000 tested, 0.35% active. AID 720647;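 active means drop in luminescence signal, shown as inhibition above about 50% in the replicate tests, limit read from the data, passing the limit was not always enough; inconclusive means probably only some replicates passing the limit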;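 further: agonist challenge used bursicon conditioned medium at about half maximal strength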
EBV LMP1 NFkB – Epstein-Barr LMP1 NF-kappaB reporter inhibition; LMP1-induced NF-kappaB luciferase reporter cells, luminescence; inhibition, % at 12.5 µM; 350,000 tested, 0.69% active; in the data active means inhibition above about 41%; inconclusive means no clear call, values can overlap the other calls;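 further: 0% = neutral control wells and 100% = reference inhibitor control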
PAX8 inh HTS – PAX8 transcriptional activity inhibition; inhibition, % at 12.6 µM; RMG-I TPO-luciferase reporter, SteadyGlo, 24 h; AID 652154; 360,000 tested, 1.2% active;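 active means mean replicate inhibition at least 60% with every replicate also reaching 60%; inconclusive means only one of the two criteria is met; inactive means mean below 60% and not all replicates reaching 60%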;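 further: luciferase light reporting Pax8 driven TPO promoter activity; plate controls were median of neutral control wells for no effect and mitoxantrone controls for full effect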
PGC1a acetyl inh – modulators of PGC1a acetylation. U2OS PGC1a acetylation, AlphaScreen anti-acetyl-lysine; with virally co-expressed GCN5 acetyltransferase. inhibition, % at 15.6 µM. 350,000 tested, 0.17% active. AID 651687;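 active means every replicate shows inhibition of at least 40%; inconclusive means mean inhibition at least 40% but some replicate below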;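 further: 0% = neutral control wells and 100% = positive control wells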
TRPM1 prom inh – reduces MITF-dependent TRPM1 promoter luciferase signal; SK-MEL-5 TRPM1 promoter luciferase, 24 h; 330,000 tested, 0.83% active; inhibition, % at 12.5 µM; AID 488899;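 active means mean inhibition across replicates of 60% or more, whatever share of single replicates reaches that level; inconclusive means some that reach 60%, reason not given; inactive means mean inhibition across replicates below 60%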
Active calls of the source: *; ? = inconclusive; . = no result shown. The list is not random: actives were taken first. Their share in the collection is about 2.2%.

SMILES | EWS-Fli block | LGR2 inh | EBV LMP1 NFkB | PAX8 inh HTS | PGC1a acetyl inh | TRPM1 prom inh
COc1ccc(-c2noc(CCCC(=O)O)n2)cc1 | . | . | -4 | . | . | 66*
CCCOc1ccc(C(=O)N/N=C/c2c[nH]c3ccc(Br)cc23)cc1 | 3 | 2 | 5 | -13 | -7 | 9
COc1ccc(/C=N/N=C/c2ccc(OC)c(OC)c2)cc1OC | . | . | 44* | 7 | 0 | -3
CCc1sc(C(=O)Nc2ncccc2C)cc1C | . | -16 | -6 | -27 | . | -11
C[C@@H]1CCCCO[C@H](CN(C)Cc2ccccc2)[C@H](C)CN([C@H](C)CO)C(=O)c2cc(NS(=O)(=O)c3ccccc3)ccc2O1 | -7 | -29 | . | -8 | -1 | .
C[C@H]1CN([C@@H](C)CO)C(=O)c2c(c3ccccc3n2C)-c2ccccc2CO[C@@H]1CN(C)Cc1ccc(O)cc1 | 10 | -5 | . | -17 | 8 | .
CCSc1ccccc1C(=O)NCCCn1ccnc1 | . | . | 3 | . | 95* | -3
COc1ccc(C(=O)NC(CO)c2nnc(SCc3ccc(Cl)c(Cl)c3)n2C)cc1 (centres undefined) | . | -6 | -13 | . | 11 | 6
CC(C)NC(=O)N(C)C[C@@H]1OCCCC[C@H](C)Oc2ccc(N(C)C)cc2C(=O)N([C@H](C)CO)C[C@H]1C | . | 5 | . | -13 | -1 | .
CC1OC2CC(=O)OC2C2=C1C(=O)c1c(O)cccc1C2=O (centres undefined) | 50 | 100* | . | . | 78* | .
CC(=NNC(=S)N1CCN(c2ccccn2)CC1)c1ccccn1 | -9 | -17 | 0 | -30 | -7 | -7
COCC#Cc1ccc2c(c1)O[C@H](CN(C)Cc1ccncc1)[C@@H](C)CN([C@@H](C)CO)S2(=O)=O | -18 | 23 | . | . | -9 | .
CO[C@@]12[C@@H]3N[C@@H]3CN1C1=C(C(=O)C(N)=C(C)C1=O)[C@@H]2COC(N)=O | 27 | -18 | 62* | 48 | 3 | 58
C[C@@H]1CN([C@H](C)CO)C(=O)c2cc(NC(=O)Nc3ccc(F)cc3)ccc2O[C@@H](C)CCCCO[C@@H]1CN(C)Cc1ccc(C(F)(F)F)cc1 | 7 | 0 | . | 93* | -12 | .
COc1cc(C(=O)/C=C/c2cccnc2)c([N+](=O)[O-])cc1OC | 38 | 64* | 18 | 94* | . | 34
COc1cc(/C=N/NC(=O)c2ccc3nc[nH]c3c2)cc(OC)c1OC(C)=O | 8 | 0 | 6 | 7 | -13 | .
COc1cc(C(=O)NC2CCN(C)CC2)ccc1Nc1ncc2c(n1)N(CCc1ccccc1)CCC(=O)N2C | 54* | 3 | 4 | -64 | -26 | ?
C[C@@H]1CN([C@@H](C)CO)C(=O)c2cc(NS(=O)(=O)c3ccccc3)ccc2O[C@@H](C)CCCCO[C@@H]1CN(C)Cc1ccc(C(F)(F)F)cc1 | -9 | 23 | . | 106* | -2 | .
CO[C@@H]1CN(C)C(=O)c2cc(NS(=O)(=O)c3ccccc3)ccc2OC[C@@H](C)N(Cc2nccs2)C[C@H]1C | 12 | -18 | . | 10 | 5 | .
CN(C)S(=O)(=O)c1cccc(NC(=O)COc2ccc(C(=O)c3ccccc3)cc2)c1 | 35 | -1 | 0 | 4 | . | 19
C[C@H](CO)N1C[C@H](C)[C@H](CN(C)Cc2ccc(Cl)c(Cl)c2)OCCCC[C@H](C)Oc2ccc(NC(=O)Nc3ccc(C(F)(F)F)cc3)cc2C1=O | 4 | 19 | . | 88* | -11 | .
CN1CCN(C(=O)C[C@@H]2CC[C@H]3[C@@H](COC[C@@H](O)CN3Cc3ccc(Oc4ccccc4)cc3)O2)CC1 | 18 | 0 | . | 12 | -7 | .
O=C(C[C@@H]1CC[C@H]2[C@@H](COC[C@@H](O)CN2C(=O)c2ccccc2F)O1)N1CCOCC1 | -5 | 6 | . | -1 | -4 | .
CCN1CCN(Cc2ccc(NC(=O)c3ccc(C)c(NC(=O)c4ccc5n[nH]nc5c4)c3)cc2C(F)(F)F)CC1 | 2 | 8 | 36 | -6 | . | 29
CC[N+]1(C)CCC(O)(c2ccc(OC)cc2)C(C(=O)c2ccc(OC)cc2)C1 (centres undefined) | -3 | -4 | -3 | 76* | . | -3
COc1cc(C(=O)NCC(c2cccs2)N2CCOCC2)ccc1OCc1ccc(Cl)cc1 (centres undefined) | 13 | 2 | -2 | 99* | -6 | .
CCOc1ccc2nc(N3CCCC(C(=O)NCCCN4CCCCC4)C3)sc2c1 (centres undefined) | . | -4 | 0 | -62 | -4 | -44
